Measurements as given in publication PMC4336329 (PLoS ONE, 2015).
The whole screen tested about 310,000 compounds, of which about 14,000 (4.5%) showed an effect of 50% or more. The effect is printed as a negative number. The list comes from a sample in which strong results are over-represented; it also holds similar structures and randomly drawn compounds.

These compounds were tested against human ether-à-go-go-related gene (hERG) potassium channel (human, UniProt Q12809) (assay: primary screen, population patch clamp on CHO cells stably expressing hERG; higher = less effect of the substance).
human ether-à-go-go-related gene (hERG) potassium channel, sequence (Q12809 whole entry, looked up): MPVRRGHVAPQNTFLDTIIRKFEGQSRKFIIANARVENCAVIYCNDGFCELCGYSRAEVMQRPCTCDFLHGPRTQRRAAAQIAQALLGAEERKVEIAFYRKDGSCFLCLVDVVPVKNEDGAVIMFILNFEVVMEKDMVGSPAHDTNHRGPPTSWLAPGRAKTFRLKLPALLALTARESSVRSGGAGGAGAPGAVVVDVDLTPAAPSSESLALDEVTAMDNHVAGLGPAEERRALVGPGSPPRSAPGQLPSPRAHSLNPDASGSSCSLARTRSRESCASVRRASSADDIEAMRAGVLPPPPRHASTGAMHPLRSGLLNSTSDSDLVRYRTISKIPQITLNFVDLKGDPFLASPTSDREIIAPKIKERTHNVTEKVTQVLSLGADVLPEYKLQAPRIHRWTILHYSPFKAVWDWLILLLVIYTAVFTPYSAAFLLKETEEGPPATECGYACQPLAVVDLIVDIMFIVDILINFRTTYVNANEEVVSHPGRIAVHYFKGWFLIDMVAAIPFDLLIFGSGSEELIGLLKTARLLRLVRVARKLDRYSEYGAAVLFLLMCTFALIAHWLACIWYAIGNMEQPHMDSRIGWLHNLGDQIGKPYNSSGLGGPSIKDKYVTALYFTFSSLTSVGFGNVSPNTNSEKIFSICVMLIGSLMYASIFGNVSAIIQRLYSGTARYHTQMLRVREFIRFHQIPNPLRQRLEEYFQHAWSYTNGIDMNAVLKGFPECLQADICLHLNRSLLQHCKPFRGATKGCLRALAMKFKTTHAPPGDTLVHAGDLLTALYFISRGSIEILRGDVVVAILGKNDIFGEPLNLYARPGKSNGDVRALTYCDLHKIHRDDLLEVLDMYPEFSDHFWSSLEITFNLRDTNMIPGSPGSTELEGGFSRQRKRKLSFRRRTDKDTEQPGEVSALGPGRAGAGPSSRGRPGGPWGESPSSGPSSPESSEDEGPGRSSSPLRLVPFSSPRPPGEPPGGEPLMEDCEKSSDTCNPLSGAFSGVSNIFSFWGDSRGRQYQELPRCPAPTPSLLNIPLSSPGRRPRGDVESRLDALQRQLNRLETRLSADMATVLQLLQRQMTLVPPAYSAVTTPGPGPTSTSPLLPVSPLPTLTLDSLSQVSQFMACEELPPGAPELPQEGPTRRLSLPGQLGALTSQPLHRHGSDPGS
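Further: peak tail current of the secondary pulse compared with the same well before compound.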

SMILES | hERG current change (%, negative = inhibition) at 10uM [%]
O=C(CSc1ccc(-c2ccc(Br)cc2)nn1)N1CCOCC1 | -18.7
Cc1cc(C)nc(OC(C(=O)O)C(OCc2ccccc2)(c2ccccc2)c2ccccc2)n1 (stereo not drawn) | 21.7
O=C(Nc1ccc2c(c1)OCO2)[C@@H]1CCCN1S(=O)(=O)c1cccc2cccnc12 | -6.18
Cc1nc2ccccn2c1C(=O)NC1CCCCC1 | 1.83
COc1cc(CNC(C)(C)CO)cc(Br)c1OCc1ccccc1.Cl | -17.2
CCCCN=Cc1c(C)[nH]n(-c2ccccc2)c1=S | -4.64
O=C1c2ccccc2C(=O)N1CN(C(=O)COc1ccc(Cl)cc1Cl)c1cccc(F)c1 | 1.4
COc1ccc(OC)c(CCNC(=O)Cn2nc(C)c3c(C)n(-c4ccc(C)cc4)nc3c2=O)c1 | -59
COc1ccc(-c2cc(=O)oc3c(C)c(OC(C)C(=O)Nc4ccc(CN5CCOCC5)cc4)ccc23)cc1 (stereo not drawn) | -5.78
CCN1CCN(C(=O)COc2ccc3c(c2)C(=O)CC2(CCN(C(C)=O)CC2)O3)CC1 | 20.5
CCN(CC)CCn1c(NC(=O)c2ccc(Cl)cc2)nc2ccccc21 | -31.5
CCCNC(=O)c1ccc(N2CCC3(CC2)CC(c2cccc(Br)c2)=NO3)c(NC(=O)c2ccccc2)c1 | -0.8
Cc1cc(OCc2cc(C(=O)NCc3cc(C(C)C)no3)no2)cc(C)c1Cl | 9.79
O=C(CSCc1ccc(F)cc1)NCc1ccc(F)cc1 | -24.7
N#Cc1ccccc1NC(=O)CSc1ccc([N+](=O)[O-])cn1 | 13.1
Cc1cc(C)cc(NC(=O)N2CCN(Cc3ccc4c(c3)OCO4)CC2)c1 | -59
COc1cc(OC)c2ccc(=O)oc2c1C(CCN1CCCC1)c1ccc(N(C)C)cc1 (stereo not drawn) | -24.1
O=C(CN1CCCN(S(=O)(=O)c2ccc(F)cc2)CC1)Nc1c(Cl)cccc1Cl | -27.1
O=C(NCCn1cc(SCc2ccc(F)cc2)c2ccccc21)c1c(F)cccc1F | 9.31
C=CCn1c(COc2ccc(Cl)cc2)nnc1SCC(=O)N/N=C/c1ccccc1 | -7.71
COc1ccc(OC)c(S(=O)(=O)N2CCC(C(=O)NCc3ccncc3)CC2)c1 | 16.4
C/C(=N\NC(=O)c1nc2ccccn2c1C)c1ccc2c(c1)OCO2 | -18.5
CC(=O)c1cccc(NC(=O)N2C3CCCC2CC(NC(=O)C2CC2)C3)c1 (stereo not drawn) | 17.2

SMILES | hERG current change (%, negative = inhibition) at 10uM [%]
Cc1ccc(OCC(=O)Nc2cnn(CCCC(=O)O)c2)c([N+](=O)[O-])c1 | 3.59
COc1ccccc1N1CCN(/N=C\C(Br)=C\c2ccccc2)CC1 | 10.2
CN(Cc1ccccc1)C(=O)c1[nH]cnc1C(=O)NCC(=O)OC(C)(C)C | 10.4
COCCOC(=O)c1c(NC(=O)COC(=O)c2ccc(C)o2)sc(C(N)=O)c1C | -10.9
C=CCn1c(Oc2ccc(C=O)cc2OCC)nc2c1c(=O)n(C)c(=O)n2C | 24.4
COc1cc(OC)cc(C(=O)Nc2ncn[nH]2)c1 | 7.31
O=C(O)c1ccc(C(=O)O)c(C(=O)c2ccc(NC(=O)c3ccccc3)cc2)c1 | 8.99
CN(C)CCn1cnc2c1c(=O)[nH]c(=O)n2Cc1ccccc1.Cl | 27.6
CCCNC(=O)N1CCN(c2nc(C(C)C)c3c(c2C#N)CC(C)(C)OC3)CC1 | 4.84
Cc1sc2nc(C3CC3)nc(N3CCN(C(=O)c4ccc(Cl)cc4)CC3)c2c1C.Cl | -57.1
Br.CCCCCCn1c2c(c(=N)c3c1CCC3)CCC2 | -76.5
O=c1c(C(c2ccc(F)cc2)c2c(O)nc3n(c2=O)CCCS3)c(O)nc2n1CCCS2 | 9.97
CC(Oc1ccccc1)C(=O)N1CCN(c2ccc(N3CCCCCC3)nn2)CC1 (stereo not drawn) | -52.7
COc1cccc(OCc2cc(C(=O)N3CCN(C4CCCCC4)C(=O)C3)no2)c1 | -3.09
Cc1ccc(C2=NN(CC(=O)NCCN(CC(C)C)CC(C)C)C(=O)CC2)cc1 | -50.2
N=c1c(-c2nc3ccccc3[nH]2)cc(C(=O)c2ccco2)nn1-c1ccccc1 | -59.5
Cc1nnc2sc(-c3ccc(-c4ccc(Cl)c(C(F)(F)F)c4)o3)nn12 | 3.66
CC(NC(=O)c1ccccc1)c1nc2ccccc2n1Cc1ccccc1F (stereo not drawn) | 0.996
O=C(CN1CCN(S(=O)(=O)c2ccccc2)CC1)Nc1cccc(C(F)(F)F)c1 | -56.2
Nc1c2c(nc3ccccc13)N(C1CCCCC1)CC2 | -65.6
O=C(NCCc1ccc(Cl)cc1)C1CCN(c2cnccn2)CC1 | -35.3
CCn1c(SC(C)C)nnc1C1CCN(S(=O)(=O)c2ccc(OC)cc2)CC1 | -20.6
